Laboratory results reported in ChEMBL document CHEMBL3988442, “University of Dundee, Small-Polar-MMV Screening Library” (2021).
Out of some 53,000 compounds screened, about 900 (1.7%) showed an effect of 50% or more. The full list was thinned out, with strong results kept by preference.

system: Mycobacterium tuberculosis; experiment: Cornell - Phenotypic assay to identify agents that inhibit growth of Mycobacterium tuberculosis; format: functional; set-up: scale not given: direction of the effect not stated beside the values; details: 10 mM as filed; unlikely as a test dose

Compound	Percent Effect [%]
Cl.N[C@@H](Cc1ccccc1)c1nnc(S(=O)(=O)Cc2ccc(Cl)cc2)o1	-9.825
CC(=O)N1CCC(Cc2cccc(-c3ccnn3C)n2)CC1	35.75
Cc1cc(OCC(=O)NC(C)c2ccc(N3CCOCC3)cc2)no1 (stereo not drawn)	4.093
CC(=O)Nc1nc(C(=O)N2CCCC(c3cc(C)[nH]n3)C2)cs1 (stereo not drawn)	-1.903
CC(C)(C)c1cc(NC(=O)CNC2CCc3ncnn3C2)on1 (stereo not drawn)	-1.762
CC(=O)NCc1cc2n(n1)CCN(Cc1cccc(Cl)c1Cl)C2	13.71
Cc1ccc(NS(=O)(=O)c2cnn(-c3ccccc3)c2)c(C(=O)O)c1	55.25
NC(=O)c1cn2cc(-c3ccccc3Cl)n(CC3CC3)c(=O)c2n1	14.04
CC(C)c1nn(C)c(N(C)C)c1CNCC(O)c1ccccc1 (stereo not drawn)	39.56
CN1C[C@@H](N)C[C@H]1C(=O)N1CCC(Cc2ccc(F)cc2)CC1	-16.49
CC(C)N1CCC(CNCc2c[nH]nc2C(C)(C)C)C1 (stereo not drawn)	7.799
Cn1cccc1C(O)CNC(=O)c1ccc(C(F)(F)F)cc1 (stereo not drawn)	56.65
CCC(CO)NCc1ccc(-c2ccc(Br)cc2)o1.Cl (stereo not drawn)	52.02
CC(NC(=O)N1CCN(c2cccs2)CC1)c1ccncc1 (stereo not drawn)	62.51
CCc1ncc(CN2C[C@@H]3C[C@@H](O)CN3C[C@@H]2Cc2ccccc2)cn1	42.85
CCNC(=O)c1cn2cc(-c3ccccc3Cl)n(CC3CC3)c(=O)c2n1	93.59
CC(=O)N1CCCN(C(=O)c2cnn(-c3ccccc3Cl)c2)CC1	-28.49
CO[C@@H]1CC[C@@H](NS(=O)(=O)c2cn(C)nc2C)[C@H]1O	50.32
Cc1cccnc1CN(C)C(C(=O)O)c1ccc(C(C)(C)C#N)cc1 (stereo not drawn)	37.7
c1cc(N2CCOCC(Cc3ccc4[nH]ccc4c3)C2)ncn1 (stereo not drawn)	9.694
CC(=O)N1CCN(C(=O)Nc2ccccc2Cl)[C@H]2CS(=O)(=O)C[C@H]21	4.723
CCN1Cc2cc3c(cc2NCCC1=O)OCO3	-32.17
COc1cccc(OC2CN(C(=O)c3sccc3C)C2)c1	55.64
O=C(Cc1csc(-c2ccoc2)n1)NCCC(=O)N1CCCCC1	-18.79
COc1ccccc1CCNS(=O)(=O)N1CCOCC1	-2.569
CCOC(=O)C1CCN(C(=O)c2cc(F)ccc2-n2cnnn2)CC1	-0.0971

Compound	Percent Effect [%]
CN1CCOC(CNCC(=O)NCCc2ccc3c(c2)OCCO3)C1 (stereo not drawn)	-19.13
CC(C)CNC(=O)C[S+]([O-])Cc1csc(C2CCCCC2)n1 (stereo not drawn)	18.38
Cc1cc(C)n(CC2CN(CC(=O)NC(C3CC3)C3CC3)CCO2)n1 (stereo not drawn)	-31.15
Oc1ccc(Cl)cc1CNCc1cccc(C(F)(F)F)c1	70.21
c1ccc(Cn2cccn2)c(CNCC2CNc3ccnn3C2)c1 (stereo not drawn)	-42.61
CCCc1noc(CCC(=O)N2CCCC2c2ccsc2)n1 (stereo not drawn)	22.08
CS(=O)(=O)N1CCCC1C(=O)Nc1cnc2n1CCCC2 (stereo not drawn)	9.053
Cc1nc(N(C)C)cc(C2(C)CCCNC2)n1 (stereo not drawn)	54.11
COCCN(Cc1ccco1)Cc1nc(-c2ccsc2)no1	-23.17
COCC(O)CN(C)C(=O)NCc1ccc(-c2ccn[nH]2)cc1 (stereo not drawn)	-4.972
Cc1nc(N2CCC(CC(=O)N3CCCC3)CC2)c2cnn(C)c2n1	3.468
CS(=O)(=O)NCCCNC(=O)c1cccc(-n2cccc2)c1	-24.26
CCC(C)NC(=O)Nc1cccc(OCCCC#N)c1 (stereo not drawn)	-0.4736
Cc1[nH]c2c(C)cccc2c1CC(=O)N(C)CCN(C)C.O=C(O)CC(O)(CC(=O)O)C(=O)O	27.37
COCCC1(CNC(=O)Nc2ccc(-n3cccn3)cc2)CCC1	21.41
CC(Cn1cncc1-c1cnn(Cc2ccccc2)c1)N1CCCCC1.Cl (stereo not drawn)	58.13
CCCC(O)CN1CC(C)(C)CN(C(=O)c2ccccc2)CC1=O (stereo not drawn)	6.323
CCc1cc(N(C)Cc2ccncn2)n2nc(C)c(C)c2n1	59.71
CCC(C)N1CCc2nc(N3CCCC3)nc(NC(C)C)c2C1 (stereo not drawn)	-13.77
Cc1nc(C)n(CC2CN(Cc3cc(C#N)ccc3F)CCO2)n1 (stereo not drawn)	13.34
COC(=O)CCNC(=O)c1ccoc1CN1c2ccccc2CC1C (stereo not drawn)	59.33
O=C(c1ccc(COc2ccc(Cl)cc2)o1)N1N=CCC1(O)C(F)(F)F (stereo not drawn)	61.62
O=C(O)C(F)(F)F.c1coc(CN2CCc3nnc(COc4cncnc4)n3CC2)c1	21.79
Cn1c(C(=O)N2CCC(CC(N)=O)CC2)c(Cl)c2ccccc21	-5.817
COc1ccc(N2CCC(N3C[C@H](NC(C)=O)[C@@H](C(C)C)C3)CC2)cc1	33.6
CCCc1cc(C(=O)NCCC2=CCCCC2)[nH]n1	32.79

Compound	Percent Effect [%]
Cc1ccc(-c2nnc(CN3CCn4c(nnc4C4CC4)C3)o2)cc1	2.899
CC(C)Oc1cccc(C(O)CNC(=O)NCc2cccs2)c1 (stereo not drawn)	7.446
COCc1noc(CN2C[C@H](NS(C)(=O)=O)[C@@H](C3CC3)C2)n1	15.5
CC(=O)N1CCC2(C1)c1ccccc1S(=O)(=O)N2Cc1ccccc1 (stereo not drawn)	-2.139
COc1ccccc1NC(=O)Cn1c(=O)nc(N)c2cc(C)sc21	-16.18
Cc1noc(C(C)N2CCN(CC(=O)N3CCOCC3)CC2)n1 (stereo not drawn)	-22.01
COc1ccc(CN2CCN(c3ncc(Cl)cn3)CC2)cc1	15.9
CCC(CN1CCCC1)NC(=O)C1(c2ccc(F)cc2)CC1 (stereo not drawn)	38.36
Cc1nnc(N2CCCC3(CN(Cc4nccn4C)CCO3)C2)o1 (stereo not drawn)	-3.973
CCCC(=O)N(CCCN1CCOCC1)c1nc2c(F)cccc2s1.Cl	7.328
O=C1CN(C(=O)C2CN(c3ccccc3)CCO2)CCN1 (stereo not drawn)	14.68
COc1ccc(NC(=O)Cn2nc(C)c(C)cc2=O)c(OC)c1	11.71
O=C(c1cc[nH]n1)N1CCc2c(nc(N3CCCCC3)[nH]c2=O)C1	11.2
CC(C)Cc1cc(NC(=O)c2n[nH]c3ccccc23)n(C)n1	15.6
CCC(NC(=O)NCC(=O)NC(C)C)c1cc(F)ccc1F (stereo not drawn)	5.032
CN1CCN(c2ncccc2N)CC1	-43.88
c1ccc(CN2CCC(CCNc3ncnc4c3CCNCC4)C2)cc1 (stereo not drawn)	21.24
O=C(N[C@H]1CN(c2nc(CO)cs2)C[C@@H]1C1CC1)C1CCCCC1	56.52
CCC(=O)N1CCCCC[C@@H]2[C@@H]1[C@H](c1cccc(F)c1)CN2C	-24.01
CN1CCCC(c2ccc(N3CCOCC3)cn2)C1.Cl (stereo not drawn)	35.11
CCCc1nc(CN(CCO)Cc2cc(Br)ccc2F)no1	55.91
CN(CCCOc1ccccc1)Cc1nc2c(cnn2C)c(=O)[nH]1	27.35
Cl.O=C(CN1CCCC1)Nc1c2c(cc3c1CCC3)CCC2	40.53
CCN(Cc1ccccc1)S(=O)(=O)C1CCS(=O)(=O)CC1	11.98
CCS(=O)(=O)N1C[C@@H](C(=O)NC(C)C)[C@@]2(Cc3ccccc3C(=O)N2)C1	50.91
COc1ccncc1NCc1ccsc1	-60.05

Compound	Percent Effect [%]
Cc1ccc(CN(CCCn2ccnc2)Cc2cccs2)s1.O=C(O)CC(O)(CC(=O)O)C(=O)O	40.45
O=S(=O)(NCC1COc2ccccc2C1)N1CCCC1 (stereo not drawn)	15.67
COC(=O)CNC(=O)CCCn1cnc2ccccc2c1=O	3.303
Cc1nc2ccnn2c(C)c1CCC(=O)N1CCN2CCCCC2C1 (stereo not drawn)	-1.576
CCc1sc(-c2nnc(CNC(C)Cn3cccn3)o2)cc1C (stereo not drawn)	50.91
COc1ccc(OCc2cc(C(=O)N3CCC(O)CC3)n[nH]2)c(Cl)c1	6.579
COc1ccc(OC)c(Sc2ncccc2C(=O)NCCSC)c1	-9.266
COc1cccc(CC2CN(C3CC(C)(C)NC(C)(C)C3)CCO2)c1 (stereo not drawn)	-51.86
Cc1[nH]/c(=N\C(=O)c2csc(NC3CCCC3)n2)sc1C	105
Cc1ccc(C(=O)N2CC(Oc3ccccc3C)C2)s1	67.58
CCC(C(=O)Nc1ccc2cn(CC)nc2c1)N1CCCC1=O (stereo not drawn)	13.02
Cc1nc(C)n(CC2CCCN(c3ncnc4ccccc34)C2)n1 (stereo not drawn)	-29.18
Cc1nc(CCC(N)=O)cc(C2CCCCN2S(C)(=O)=O)n1 (stereo not drawn)	34.9
CCn1cncc1CN1CCc2nc3sccc3c(=O)n2CC1	47.13
Cc1cccc(CNC(=O)NCC2CCN(Cc3ncc[nH]3)C2)c1 (stereo not drawn)	26.47
CCSCc1cccc(NCc2cccnc2)c1	73.99
O=C(CC1CCc2ccccc21)N1CCC(C(=O)O)(n2ccnc2)CC1 (stereo not drawn)	-2.815
CCCc1nnc(N2CCN(c3ccccc3F)CC2)o1	-12.77
CN(CC(=O)Nc1ccon1)S(=O)(=O)c1cc(Cl)ccc1Cl	-21.56
Cc1ccsc1CN(c1nc(CCN)nc2ccccc12)C1CC1	64.64
c1ccc(-c2nnc(CN3C[C@@H]4CC[C@H](C3)N(CC3CCC3)C4)o2)cc1	34.96
Cc1csc(CNC(=O)N2CCN(Cc3ccco3)CC2)n1	5.266
Cn1c(NCc2ccc(C(N)=O)cc2)nc2cc(Cl)ccc21	60.39
CC(CCc1ccco1)NC(=O)Nc1cc(C(F)(F)F)c[nH]c1=O (stereo not drawn)	102.9
Cc1cnc(NS(=O)(=O)c2cccc(C#N)c2)s1	-17.84
